These results are taken from PubChem BioAssay (NCI).

The structures appear in SMILES notation. Where “and” joins values, the source holds several entries; their conditions need not be identical. Equal values may be shown once. This is part of a sample that, as a whole, favours compounds with a hit. Of some 83,000 tested, about 20% had one in any assay.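 Testing used 96-well plates and a 48-hour single-concentration exposure. Example: -40 means 40% of the starting cells died.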 Values without a mark were called inactive. Calls of active or inactive are those of the source.

One test relates to SNB-19 CNS. The experiment in a line: NCI-60 one-dose screen, 48 h (100 = growth as untreated, 0 = no growth, -100 = all killed). The following applies: 0.0025 µM. Here is the method: Growth inhibition of the SNB-19 human tumor cell line is measured as a screen for anti-cancer activity. Cells are grown in 96 well plates and exposed to the test compound for 48 hours. Compounds are tested at a single concentration, which is 10^-5 M for most compounds. The reported endpoint is percent growth (GI% or GIPRCNT), where numbers from 0 - 100% represent growth inhibition, and numbers from -100% - 0 represent cell death. For example, a value of 40 represents 60% growth inhibition. A value of 0 means no net growth occurred over the course of the experiment. A value of -40 indicates 40% of cells at the beginning of the experiment died by the end of the experiment. A value of -100 means all cells are dead at the end of the experiment.
NCI-60 Human Tumor Cell Lines Screen was performed using the standard one-dose NCI protocol, which is described in more detail at https://dtp.cancer.gov/discovery_development/nci-60/default.htm.
Compounds with GIPRCNT values below 10 were considered active. Activity score was based on GIPRCNT using the following formula: […]
Score is 0 for GIPRCNT values of 100 or above, 50 for GIPRCNT values of 0, and 100 for GIPRCNT values of -100.
`COc1cccc2c1C(=O)c1c(O)c3c(c(O)c1C2=O)C[C@@](O)(C(=O)CO)C[C@@H]3OC1CC(N)C(O)C(C)O1` (stereo not given in full): the growth was 92.5%.

Staying with this test, now noted: 1 µM.
Consider `COc1cccc2c1C(=O)c1c(O)c3c(c(O)c1C2=O)C[C@@](O)(C(=O)CO)C[C@@H]3OC1CC(N)C(O)C(C)O1` (stereo not given in full), for which the growth was 21.1%.

The same test, now with this note: 2.5 µM.
For `COc1cccc2c1C(=O)c1c(O)c3c(c(O)c1C2=O)C[C@@](O)(C(=O)CO)C[C@@H]3OC1CC(N)C(O)C(C)O1` (stereo not given in full), the growth is 35.6%.

Still in this test, the particulars now being: 10 µM.
For the molecule `CO[C@H](C(=O)[C@@H](O)[C@@H](C)O)[C@@H]1Cc2cc3cc(OC4CC(OC5CC(O)C(O)C(C)O5)C(O)C(C)O4)c(C)c(O)c3c(O)c2C(=O)[C@H]1OC1CC(OC2CC(OC3CC(C)(O)C(O)C(C)O3)C(O)C(C)O2)C(O)C(C)O1` (stereo not given in full), the growth is 13.3%. With `CCCCCCCCCCSC(=N)N`, the growth was 66.8%. As for `COc1c(O)cc2oc3cc(O)c(CC=C(C)C)c(O)c3c(=O)c2c1CC=C(C)C`, the growth was 96.4%. As to `CN1CCN(CCCN2c3ccccc3Sc3ccc(C(F)(F)F)cc32)CC1`, the growth was 73.8%. On to `CCN1/C(=C/C=C/C=C/c2sc3ccccc3[n+]2CC)Sc2ccccc21`, for which the growth was -5.19% (active).

In the case of `Nc1ccc2cc3ccc(N)cc3nc2c1`, the growth is 108% and 30.4%. With `OCC1OC(n2cnc3c(=S)nc[nH]c32)C(O)C1O` (stereo not given), the growth was 111% and 97.4%. For the molecule `O=C(C(=Cc1ccccc1)C(=O)c1ccccc1)c1ccccc1`, the growth is 46.9% and 92.4%. As to `O=c1ccn(C2CC(O)C(COC(c3ccccc3)(c3ccccc3)c3ccccc3)O2)c(=O)[nH]1` (stereo not given), the growth is 98.2%. Turning to `Nc1c2ccccc2nc2ccccc12`, the growth is 22.5% and 39.8%. On the same count and under the same terms, then `CCCCCCCCCCCCCCCCCCOCC(COP(=O)([O-])OCC[N+](C)(C)C)OC` (stereo not given), with 80.8%; and `O=C(/C=C/c1cccnc1)c1ccccc1`, with 82.8%. On the same count and under the same terms, then `CS(=O)(=O)OC1CC(n2ccc(=O)[nH]c2=O)OC1COC(c1ccccc1)(c1ccccc1)c1ccccc1` (stereo not given), with 99.8%. Still for that read-out and setting: then `O=C1C=C(O)c2ccccc2C1=O.[Ag]`, with 102%. With `OC(CN1CCCC2CCCCC21)c1cc2ccccc2c2ccccc12` (stereo not given), the growth was 43.6%. Regarding `CCC(C)(C)c1cc(O)c(C(C)(C)CC)cc1O`, the growth was 21.8%. On the same count and under the same terms, then `CC1=CC(C)=Nc2ccc(Cl)cc2N1`, with 106%. For the molecule `CSC1SCC2C(=O)N(C)C(C(C)C)C(=O)OCC(NC(=O)c3cnc4ccccc4n3)C(=O)NC(C)C(=O)N(C)C1C(=O)N(C)C(C(C)C)C(=O)OCC(NC(=O)c1cnc3ccccc3n1)C(=O)NC(C)C(=O)N2C` (stereo not given), the growth is -13.3% (active).

Take `COC(=O)C1C(O)C(C)C(O)C(C)C=C(C)C2=C3C(=C(C)C(=O)c4c(O)c(c(C)c(OC(C)=O)c43)NC(=O)C(C)=C/C=C\C(C)C(O)C(C)C1O)OCO2` (stereo not given): the growth was 109%. Take `COC1OCC(O)C(O)C1O` (stereo not given): the growth was 113%. For `O=C(Nc1ccc(C(=O)O)c(O)c1)c1ccccc1`, the growth is 107% and 102%. As to `Clc1cc(Cl)c(Cl)nn1`, the growth was 94.2%. Turning to `Nc1nc(=S)c2ncn(C3OC(CO)C(O)C3O)c2[nH]1` (stereo not given), the growth is 107% and 78.6%.

As for `CCCC1CCC(=C2C(=O)CCC2=O)O1` (stereo not given), the growth is 99.7% and 98.9%. For the molecule `COc1cccc2c1C(=O)c1c(O)c3c(c(O)c1C2=O)C[C@@](O)(C(=O)CO)C[C@@H]3OC1CC(N)C(O)C(C)O1` (stereo not given in full), the growth was -0.904% (active). On to `Cc1cc(NS(=O)(=O)c2ccc(N=Nc3cc(N=Nc4ccc(S(=O)(=O)Nc5cc(C)nc(C)n5)cc4)c4c(NC(=O)C(Cl)Cl)cccc4c3OC(=O)C(Cl)Cl)cc2)nc(C)n1` (tested in a mixture with another compound), for which the growth is 97.4% and 95.7%. On to `COc1cccc2c1C(=O)c1c(O)c3c(c(O)c1C2=O)C[C@@](O)(C(C)=O)C[C@@H]3OC1CC(N)C(O)C(C)O1` (stereo not given in full), for which the growth is -9.95% (active). For the molecule `NNc1ccc2ccccc2c1`, the growth is 99% and 102%. The same measure, in the same setting: then `CC[N+](CC)=c1ccc2nc3c(cc(N)c4ccccc43)oc-2c1`, with -64.3% (active).

Regarding `COc1ccc(CC(=O)c2ccc(O)cc2O)cc1`, the growth was 121%. For `CCN(CC)c1ccc(NC(C(=O)c2ccccc2)c2ccccc2)cc1` (stereo not given), the growth is 36.6%. With `CCCCCCCCCCCCSC(=NC)NC`, the growth was 42.6% and 91.6%. In the case of `CC(=O)OCC(OC(C)=O)C(OC(C)=O)C(OC(C)=O)C(OC(C)=O)C(/C=N/Nc1ccccc1)=N/Nc1ccccc1` (stereo not given), the growth is 88.9%. For `NC1=C(Cl)C(=O)c2ccccc2C1=O`, the growth is 72.1%. On the same count and under the same terms, the value for `NC(=O)SCC(=O)NNc1ccccc1` was 108%; that for `CC(C)(C)CC(C)(C)c1ccc(OCCO)cc1` was 106%.

Staying with this test, now noted: 100 µM.
`O=c1ccn(C2CC(O)C(COC(c3ccccc3)(c3ccccc3)c3ccccc3)O2)c(=O)[nH]1` (stereo not given): the growth is 69.8%.
